# Compound activity: PubChem BioAssay, University of Pittsburgh Molecular Library Screening Center
# HIV RNase H inh-1: blocks HIV-1 RNase H cleavage of RNA/DNA duplex | RT-RNase H RNA/DNA duplex cleavage, fluorescence | 65,000 tested, 1.9% active | AID 565 | inhibition, % at 10 µM | P04585; in the data active = inhibition above about 50%
# HIV RNase H inh-2: confirmation of HIV-1 reverse transcriptase RNase H inhibitors | shares compounds with HIV RNase H inh-1 | Recombinant RT RNase H, fluorescent RNA/DNA duplex cleavage | inhibition, % at 10 µM | 1,000 tested, 39% active | AID 651; in the data active = inhibition above about 48%
# An asterisk follows results filed as active; ? = inconclusive. Many of the other results were omitted from the sample, so hits are more common in it than they were.
SMILES,HIV RNase H inh-1,others
CCn1c(Cc2ccc(OC)cc2)nnc1SCC(=O)Nc1cccc(C(=O)OC)c1,1,
CS(=O)CSc1nc2c(cc1C#N)CCCC2 (stereo unspecified),-6,
O=C1CC(c2cccs2)Cc2nc(NCC3CCCO3)ncc21 (stereo unspecified),-20,
COC(=O)C1=C(C)N=c2s/c(=C/c3ccoc3)c(=O)n2C1c1ccccc1 (stereo unspecified),-2,
O=C(C1CCCN(S(=O)(=O)c2cccc3cccnc23)C1)N1CCc2ccccc21 (stereo unspecified),-55,
O=C(CCCn1c(=S)[nH]c2cc3c(cc2c1=O)OCO3)N1CCc2ccccc2C1,-10,
CCCCCNC(CC(=O)Nc1ccc(OC)cc1)C(=O)O (stereo unspecified),-3,
COc1ccc(/C(O)=C2\C(=O)C(=O)N(c3cc(C)on3)C2c2cccc(OC)c2OC)cc1C (stereo unspecified),1,
O=C(NCC1CCCO1)c1ccc2c(c1)C(=O)N(C1CCCCC1)C2=O (stereo unspecified),6,
COc1[nH]c(/N=C/c2ccccc2)c(C#N)c1C#N,53*,HIV RNase H inh-2=5
O=C(c1ccco1)N1CCN(CC(O)Cn2c3ccccc3c3ccccc32)CC1 (stereo unspecified),-2,
COc1ccc(Cl)cc1NC(=O)CN1CCC(n2nnc3ccccc32)CC1,-1,
CCSCc1nnc(SCC(=O)c2ccc(OC)cc2)n1C,14,
c1ccc(-c2nnc3sc(-c4ccncc4)nn23)cc1,27,
O=C1CC(N(O)C2CC(=O)N(Cc3ccccc3)C2=O)C(=O)N1Cc1ccccc1 (stereo unspecified),28,
O=c1[nH]cnc2scc(C3COc4ccccc4O3)c12 (stereo unspecified),-14,
CCSc1nc2c(c(=O)[nH]c(=O)n2C)n1Cc1ccc(Cl)cc1,-3,
CCCCc1nc(SCC(=O)Nc2ccc(S(N)(=O)=O)cc2)n[nH]1,-19,
Cc1cccc(C)c1NC(=O)CSCC(=O)c1ccc(O)c(O)c1,87*,HIV RNase H inh-2=62*
Cc1cc(OCC(=O)NCCCN2CCOCC2)cc(C)c1Cl,3,
CCOC(=O)CCN(Cc1cccs1)S(=O)(=O)c1ccc(Cl)cc1,-4,
CC(=O)Nc1ccccc1N(C)S(=O)(=O)c1ccc(C)cc1,-3,
Cc1oncc1C(=O)Nc1ccc(C(F)(F)F)cc1,-16,
Cc1nn(C)c(C)c1NC(=O)c1ccc(S(=O)(=O)N(C)C)cc1,3,
Cc1ccc(NCc2nnc(SCC(=O)NCCc3ccccc3)n2C)cc1,-9,
SMILES,HIV RNase H inh-1,others
C/C=C/Cn1c(SCc2ccccc2)nc2c1c(=O)[nH]c(=O)n2C,50*,HIV RNase H inh-2=2
O=C(c1ccco1)c1cn[nH]c1-c1ccc(Cl)cc1O,-50,
N#Cc1sc2nc(-c3ccccc3)cc(-c3ccco3)c2c1N,95*,HIV RNase H inh-2=-5
COC(=O)c1ccc(CSc2nnnn2-c2ccc(C)cc2C)o1,-33,
Cc1ccc(C)c(Cn2c(=O)n(CCC(=O)NCc3ccco3)c(=O)c3ccccc32)c1,75*,HIV RNase H inh-2=48
Cc1c(C(=O)c2no[n+]([O-])c2C(=O)c2cnn(C)c2C)cnn1C,-1,
COc1cccc(-c2nnc3sc(-c4ccccc4)nn23)c1,-17,
CCOC(=O)C1CCN(C(=O)CSC2=NCCS2)CC1,-11,
O=C(NCCCn1ccnc1)C(Cc1ccccc1)N1C(=O)c2ccccc2C1=O (stereo unspecified),55*,HIV RNase H inh-2=35
Cc1ccc(Cn2c(Sc3nccc(C)n3)nc3c2c(=O)[nH]c(=O)n3C)cc1,-13,
Oc1ccc(C(=S)N2CCCCC2)cc1Cl,-2,
CC(C)(C)OC(=O)N1CCC(C(=O)N2CCC[C@H]2C(=O)O)CC1,-5,
CCCc1cc(C(=O)Nc2ccccc2C(=O)OC)no1,-4,
CCCCC(=O)NC(Nc1nc(C2CC2)cs1)(C(=O)OCC)C(F)(F)F (stereo unspecified),11,
O=C(OCc1nnc(-c2ccccc2)o1)c1ccc2c(c1)OCCO2,-38,
Cc1ccccc1NC(=O)c1c(O)c2cccc3c2n(c1=O)CC3,52*,HIV RNase H inh-2=97*
CCOC(=O)c1c(N)sc(C(=O)N2CCOCC2)c1C,0,
COc1ccc(C2C(C(N)=O)=C(C)Nc3nc(-c4ccccc4Cl)nn32)c(OC)c1 (stereo unspecified),-14,
O=C(CSc1nnc2sc3ccccc3n12)NCc1ccc2c(c1)OCO2,-8,
Cc1cc(N=Cc2c(O)n(-c3ccc4c(c3)OCO4)c(=O)c3ccccc23)ccn1,-8,
Cc1oc2c(CN3CCCC3)c(O)ccc2c(=O)c1-c1ccc(Br)cc1,2,
Cc1ccc(S(=O)(=O)N2CCN(Cc3cc(C(C)C)ccc3O)CC2)cc1,10,
Cn1cc(C2NC(=O)c3c(sc4c3CCCC4)N2)c2ccccc21 (stereo unspecified),69*,HIV RNase H inh-2=?
COc1ccc(-c2nn3c(-c4ccncc4)nnc3s2)cc1OC,-7,
CCS(=O)(=O)N1Cc2ccccc2CC1C(=O)N1CCN(c2ccccc2)CC1 (stereo unspecified),29,
O=C(CSc1ccc2nnc(-c3ccccn3)n2n1)NCc1ccco1,3,
Cc1cc(C(F)(F)F)nc(SCC(=O)NC2=NC(=O)C(C)S2)n1 (stereo unspecified),60*,HIV RNase H inh-2=?
CCOC(=O)c1cc2cc(F)ccc2nc1C,-7,
